This is part of a sample that, as a whole, favours compounds with a hit. Of some 79,000 tested, about 15% had one in any assay. No stated cut-off is given here; in the data, active means growth inhibition above about 70%; inactive means the rest.
Experiments:
[1] = NCI Yeast Anticancer Drug Screen. Data for the rad52 strain (AID 147);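 further: 0% = growth of vehicle-treated control cultures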; conditions: S. cerevisiae rad52 mutant growth inhibition, hits give high values
Summary of the method: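 Inhibition of yeast growth, referenced to vehicle controls, was the measured output for a strain with defective DNA damage repair.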

[2] = NCI Yeast Anticancer Drug Screen. Data for the wt1 strain (AID 149);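 further: 0% = growth of vehicle-treated wt1 cultures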; conditions: S. cerevisiae wt1 strain (SPY 50644) growth inhibition, hits give high values
Summary of the method: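 wt1 strain grown with compound or vehicle; inhibition taken from the growth difference.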

[3] = NCI Yeast Anticancer Drug Screen. Data for the rad50EPP+ strain (AID 151);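 further: 0% = growth of vehicle-treated control cultures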; conditions: S. cerevisiae rad50 mutant strain, hits give high values
Summary of the method: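 Genetically defined yeast (rad50EPP+, DNA damage repair alteration) is grown with compound, and inhibition of growth is expressed relative to vehicle-treated controls.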

[4] = NCI Yeast Anticancer Drug Screen. Data for the mgt1 strain (AID 153); conditions: S. cerevisiae mgt1 mutant growth inhibition, hits give high values
Summary of the method: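 In the mgt1 strain, test compounds were added and growth inhibition was determined relative to vehicle-treated controls.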

[5] = NCI Yeast Anticancer Drug Screen. Data for the rad50 strain (AID 155);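 further: 0% = growth of vehicle-only cultures of the same strain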; conditions: S. cerevisiae rad50 strain growth inhibition, hits give high values
Summary of the method: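 DNA repair mutant yeast, compound exposure, growth read-out; inhibition is taken relative to vehicle.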

[6] = NCI Yeast Anticancer Drug Screen. Data for the mec2-1 strain (AID 157); conditions: S. cerevisiae mec2-1 strain, hits give high values
Summary of the method: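 Each compound was tested on mec2-1 yeast, a strain altered in DNA damage repair or cell cycle control. Growth inhibition is reported relative to vehicle.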

[7] = NCI Yeast Anticancer Drug Screen. Data for the rad14 strain (AID 159);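 further: 0% = growth of vehicle-treated control cultures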; conditions: S. cerevisiae rad14 strain growth inhibition, hits give high values
Summary of the method: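 DNA repair-defective yeast, compound-exposed; % growth inhibition derived by comparison with vehicle-treated controls.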

[8] = NCI Yeast Anticancer Drug Screen. Data for the sgs1 mgt1 strain (AID 161);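 further: 0% = growth of cultures given vehicle only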; conditions: S. cerevisiae sgs1 mgt1 strain, hits give high values
Summary of the method: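 Inhibition of yeast growth, normalised to vehicle-treated controls, is reported for a strain bearing genetic alterations in DNA damage repair.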

[9] = NCI Yeast Anticancer Drug Screen. Data for the CLN2oe strain (AID 163);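 further: 0% = growth of vehicle-only control cultures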; conditions: S. cerevisiae CLN2oe strain, hits give high values
Summary of the method: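 First, the altered yeast strain was treated with each compound; second, its growth was measured; finally, inhibition was derived by comparison with vehicle controls.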

[10] = NCI Yeast Anticancer Drug Screen. Data for the cln2 rad14 strain (AID 165);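 further: 0% = growth equal to vehicle treated cultures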; conditions: S. cerevisiae cln2 rad14 strain, hits give high values
Summary of the method: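 Test compounds were added to cln2 rad14 yeast cultures; inhibition of growth was then determined by comparison with vehicle treatment.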

[11] = NCI Yeast Anticancer Drug Screen. Data for the bub3 strain (AID 167); conditions: S. cerevisiae bub3 mutant strain, hits give high values
Summary of the method: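 In this screen, a yeast mutant lacking normal mitotic checkpoint function is challenged with compound. Relative growth versus vehicle gives the inhibition value.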

[12] = NCI Yeast Anticancer Drug Screen. Data for the wt2 strain (AID 169);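 further: 0% = growth of vehicle-treated yeast cultures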; conditions: S. cerevisiae wt2 strain growth inhibition, hits give high values
Summary of the method: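 The panel's yeast strains carry defined changes in DNA repair or cell cycle genes. Each strain is grown with compound, and growth loss is scored relative to vehicle.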

[13] = NCI Yeast Anticancer Drug Screen. Data for the mlh1 strain (AID 171);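 further: 0% = growth of vehicle-treated control cultures of the same strain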; conditions: S. cerevisiae mlh1 strain growth inhibition, hits give high values
Summary of the method: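 Inhibition values reflect reduced yeast growth in the presence of compound, referenced to vehicle controls, using a strain chosen for its alteration in DNA repair or cell cycle control.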

[14] = NCI Yeast Anticancer Drug Screen. Data for the sgs1 strain (AID 173);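 further: 0% = growth of vehicle-only control cultures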; conditions: S. cerevisiae sgs1 mutant, hits give high values
Summary of the method: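 Vehicle-treated cultures served as reference for growth inhibition of a yeast strain altered in DNA damage repair or cell cycle control after compound exposure.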

[15] = NCI Yeast Anticancer Drug Screen. Data for the mlh1 rad18 strain (AID 175); conditions: S. cerevisiae mlh1 rad18 strain growth inhibition, hits give high values
Summary of the method: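 Inhibition values reflect reduced growth of mutant yeast versus vehicle-treated controls following compound exposure; the mutations affect DNA damage repair.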

[16] = NCI Yeast Anticancer Drug Screen. Data for the rad18 strain (AID 177); conditions: S. cerevisiae rad18 mutant growth inhibition, hits give high values
Summary of the method: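 Steps: expose repair-mutant yeast to compound; measure growth; express as inhibition relative to vehicle control.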

[17] = at 5.0 µM (retest, dose inferred, filed as 0.5)
[18] = at 50.0 µM (retest, dose inferred, filed as 5.0)

Measured: growth inhibition

CCOC(=O)C1=C(C)NC(C)=C(C(=O)OCCNC(=O)c2ccc(N=[N+]=[N-])cc2)C1c1ccccc1C(F)(F)F (stereo not drawn)
inactive: [1]; at 1.2 µM 4% | [1]; at 3.7 µM 4% | [1]; at 11.0 µM 13% | [1]; at 33.0 µM 24% | [1]; at 100.0 µM 39% | [2]; at 1.2 µM 1% | [2]; at 3.7 µM 0% | [2]; at 11.0 µM -2% | [2]; at 33.0 µM 2% | [2]; at 100.0 µM 21% | [3]; at 1.2 µM -1% | [3]; at 3.7 µM 0% | [3]; at 11.0 µM 1% | [3]; at 33.0 µM 3% | [3]; at 100.0 µM -11% | [4]; at 1.2 µM -2% | [4]; at 3.7 µM -3% | [4]; at 11.0 µM -2% | [4]; at 33.0 µM 12% | [4]; at 100.0 µM 24% | [5]; at 1.2 µM 1% | [5]; at 3.7 µM -1% | [5]; [17] 3% | [5]; at 11.0 µM 17% | [5]; at 33.0 µM 39% | [5]; [18] 18% | [5]; at 50.0 µM 40.1% | [5]; at 100.0 µM 41% | [6]; at 1.2 µM 1% | [6]; at 3.7 µM 4% | [6]; [17] 1% | [6]; at 11.0 µM -2% | [6]; at 33.0 µM 13% | [6]; [18] -46% | [6]; at 50.0 µM 53.3% | [6]; at 100.0 µM 47% | [7]; at 1.2 µM 0% | [7]; at 3.7 µM -4% | [7]; at 11.0 µM 3% | [7]; at 33.0 µM 8% | [7]; at 100.0 µM 22% | [8]; [17] 5% | [8]; [18] 51% | [8]; at 50.0 µM 9.9% | [9]; at 1.2 µM -3% | [9]; at 3.7 µM -2% | [9]; at 11.0 µM -2% | [9]; at 33.0 µM 25% | [9]; at 100.0 µM 53% | [10]; [17] 4% | [10]; [18] 19% | [10]; at 50.0 µM 2.85% | [11]; at 1.2 µM -8% | [11]; at 3.7 µM -7% | [11]; [17] -42% | [11]; at 11.0 µM -5% | [11]; at 33.0 µM 4% | [11]; [18] 29% | [11]; at 50.0 µM 57.4% | [11]; at 100.0 µM 31% | [12]; at 1.2 µM 0% | [12]; at 3.7 µM -2% | [12]; at 11.0 µM 0% | [12]; at 33.0 µM 5% | [12]; at 100.0 µM 19% | [13]; at 1.2 µM 6% | [13]; at 3.7 µM -5% | [13]; at 11.0 µM -1% | [13]; at 33.0 µM 9% | [13]; at 100.0 µM 28% | [14]; at 1.2 µM 1% | [14]; at 3.7 µM -2% | [14]; at 11.0 µM 1% | [14]; at 33.0 µM 32% | [14]; at 100.0 µM 65% | [15]; [17] 2% | [15]; [18] 43% | [15]; at 50.0 µM 32.5% | [16]; at 1.2 µM 3% | [16]; at 3.7 µM -4% | [16]; at 11.0 µM 4% | [16]; at 33.0 µM 8% | [16]; at 100.0 µM 23%

Source: PubChem BioAssay (NCI)
